Inconclusive results are not listed. Activity calls are given as the source filed them. Rule for the calls, unless noted: active = hit-call score of the fitted dose curve at least 0.9, where 1 is the maximum; inactive = score below 0.9.
How the values were obtained:
[1] = CCTE_Mundy_HCI_hNP1_Pro_ResponderAvgInten: CCTE's Proliferation Assay in human neuroprogenitor cells, Mundy Lab (AID 2284224; active = hit-call score of the fitted dose curve at least 0.9, where 1 is the maximum;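 note: human neural progenitor cells hNP1 derived from WA09 embryonic stem cells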)
In short: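 Proliferation read as average intensity of BrdU-positive cells, imaged at 26.25 h post-dosing: chemical exposure started after 40–44 h culture, BrdU during final 4 h, paraformaldehyde fixation. Positive-direction fit relative to DMSO.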

[2] = UKN2_HCS_IMR90_cell_viability: Viability Assessment in the University of Konstanz (UKN) Leist Lab Neural Crest Cell Migration Assay in human induced IMR90 Pluripotent Stem Cells (UKN2) (AID 2284233);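 note: cells exposed to compound for 24 h after a 24 h migration phase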
In short: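 Viability read as calcein-AM fluorescence by high-content imaging, Hoechst co-stain, 30 min. Human iPSC (IMR90) neural crest cells had migrated 24 h into stopper-defined gaps before 24 h chemical exposure. Fitted bidirectionally relative to DMSO.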

[3] = CCTE_Mundy_HCI_Cortical_NOG_NeuronCount: CCTE's Neurite Outgrowth Assay in rat cortical cells for Neuron Count, Mundy Lab (AID 2284236; active = hit-call score of the fitted dose curve at least 0.9, where 1 is the maximum;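 note: neurons counted by imaging betaIII-tubulin and Hoechst stained cortical cells; cells exposed to compound for about 48 hours before fixation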)
In short: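 Read-out: neuron number by high-content imaging of betaIII-tubulin (Alexa Fluor-488) and Hoechst-labelled rat primary cortical cells.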

[4] = CCTE_Mundy_HCI_hNP1_Casp3_7: CCTE's Caspase-Glo 3/7 Assay in human neuroprogenitor cells for Apoptosis, Mundy Lab (AID 2284240)
In short: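 Luminescent caspase-3/7 readout, 26.5 h post-dose, in human neural progenitor cells from WA09 embryonic stem cells. Cells grew 40–44 h at 37 °C, 5% CO2 before chemical addition. Activity analysed as signal increase over DMSO baseline.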

[5] = CCTE_Mundy_HCI_Cortical_Synap_Neur_Matur_NeuronCount: CCTE's Synaptogenesis and Neurite Maturation Assay in rat cortical cells for Neuron Count, Mundy Lab (AID 2284242; active = hit-call score of the fitted dose curve at least 0.9, where 1 is the maximum;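 note: neuron number from Hoechst nuclei and MAP2 staining by high-content imaging; hits reduce neuron count versus DMSO baseline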)
In short: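 Rat cortical cultures; AraC DIV 5; chemical dosing + media change DIV 7 to DIV 12 (288.33 h readout). Fix, Hoechst, anti-MAP2/anti-synaptophysin immunostain; HCI neuron count vs DMSO baseline.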

[6] = IUF_NPC2c_oligodendrocyte_migration_120hr: Leibniz Research Institute for Environmental Medicine (IUF) 120-hour Neural Progenitor Cell Migration Assay for Oligodendrocyte Migration (NPC2c) (AID 2284297)
In short: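 Read-out is the mean distance of O4-positive oligodendrocytes from the sphere core edge at 120 h, normalized to radial glia migration and fitted in the gain direction against DMSO. Spheres of primary human neural progenitors differentiated on laminin under continuous compound exposure.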

[7] = IUF_NPC2a_radial_glia_migration_120hr: Leibniz Research Institute for Environmental Medicine (IUF) 120-hour Neural Progenitor Cell Migration Assay for Radial Glia Migration (NPC2a) (AID 2284298)
In short: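 Readout: distance in um from sphere core edge to migration-area edge, derived from Hoechst nuclei density with a threshold-defined polynomial boundary. Spheres: hNPC, GW 16-19, 0.3 mm, on PDL/laminin; exposure 5 days; DMSO is baseline.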

[8] = IUF_NPC2a_radial_glia_migration_72hr: Leibniz Research Institute for Environmental Medicine (IUF) 72-hour Neural Progenitor Cell Migration Assay for Radial Glia Migration (NPC2a) (AID 2284299)
In short: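 Readout: mean of four manual brightfield measurements of radial glia migration distance (um) at 72 h. hNPC spheres (0.3 mm) exposed to 7 compound concentrations plus solvent control on PDL/laminin, 37C, 5% CO2; activity fitted relative to DMSO.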

[9] = IUF_NPC2b_neuronal_migration_120hr: Leibniz Research Institute for Environmental Medicine (IUF) 120-hour Neural Progenitor Cell Migration Assay for Neuron Migration (NPC2b) (AID 2284300)
In short: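 Read-out is mean distance from sphere edge to each TUBB3-positive neuron at 120 h, expressed relative to radial glia migration distance and to DMSO baseline. Single 0.3 mm human NPC spheres differentiated on laminin under continuous compound exposure.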

[10] = IUF_NPC3_neuronal_differentiation_120hr: Leibniz Research Institute for Environmental Medicine (IUF) 120-hour Neuronal Differentiation Assay (NPC3) (AID 2284301)
In short: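 hNPC spheres, PDL/laminin, DMEM/F12 3:1 + 1% N2, 37C, 5% CO2; 7 concentrations + solvent control, 5 d exposure, half-change day 3. Fix 120 h; TUBB3/Hoechst ICC, CNN neuron calling; % neurons vs nuclei, DMSO-normalized.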

[11] = IUF_NPC4_neurite_length_120hr: Leibniz Research Institute for Environmental Medicine (IUF) 120-hour Neuronal Morphology Assay for Neurite Length (NPC4) (AID 2284302)
In short: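 hNPC spheres (0.3 mm, fetal brain GW 16-19) on PDL/laminin, DMEM:F12 3:1 + 1% N2, 37C 5% CO2; 7 concs + solvent control, day 0-5, half medium change d3; fix 120 h, TUBB3 ICC, mean neurite length um vs DMSO.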

[12] = IUF_NPC5_oligodendrocyte_differentiation_120hr: Leibniz Research Institute for Environmental Medicine (IUF) 120-hour Oligodendrocyte Differentiation Assay (NPC5) (AID 2284304; active = hit-call score of the fitted dose curve at least 0.9, where 1 is the maximum;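 note: primary human fetal neural progenitor spheres plated to migrate and differentiate; share of O4-positive cells among Hoechst nuclei found by CNN image analysis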)
In short: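 Oligodendrocyte differentiation was scored after 120 h as the O4-positive share of Hoechst-stained nuclei across the neurosphere migration area, using a trained convolutional neural network on high-content fluorescence images. Human fetal neural progenitor spheres were dosed from day 0, normalised to DMSO.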

[13] = IUF_NPC4_neurite_area_120hr: Leibniz Research Institute for Environmental Medicine (IUF) 120-hour Neuronal Morphology Assay for Neurite Area (NPC4) (AID 2284305; active = hit-call score of the fitted dose curve at least 0.9, where 1 is the maximum)
In short: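 hNPC spheres on PDL/laminin, N2 medium, 37C/5% CO2; dosed day 0, half-medium refresh day 3; fixed 120 h; TUBB3/Hoechst ICC, high-content imaging; neurite area = mean pixels per neuron (nuclei excluded); DMSO baseline, max 0.1%.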

[14] = IUF_NPC2-5_cytotoxicity_120hr: Cytotoxicity Assessment at 120 hours in the Leibniz Research Institute for Environmental Medicine (IUF) Neural Progenitor Cell Migration and Differentiation Assay (NPC2-5) (AID 2284307; active = hit-call score of the fitted dose curve at least 0.9, where 1 is the maximum)
In short: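 Sphere plating starts differentiation and exposure together at day 0. Compound solution is half-replaced on day 3. At 120 h, medium supernatant is taken for an LDH membrane-integrity read based on resazurin reduction to resorufin fluorescence.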

[15] = IUF_NPC2-5_cell_number_120hr: Cell Number Assessment at 120 hours in the Leibniz Research Institute for Environmental Medicine (IUF) Neural Progenitor Cell Migration and Differentiation Assay (NPC2-5) (AID 2284308);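 note: count of Hoechst-stained nuclei in migration zone around plated human neural progenitor spheres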
In short: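 hNPC spheres, one per well, PDL/laminin, N2 medium, 37C, 5% CO2. Dosing day 0 → half-medium change with fresh compound day 3 → fix 120 h. Readout: Hoechst+ nuclei count, migration area; 7 concentrations plus solvent control.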

[16] = IUF_NPC2-5_viability_120hr: Viability Assessment at 120 hours in the Leibniz Research Institute for Environmental Medicine (IUF) Neural Progenitor Cell Migration and Differentiation Assay (NPC2-5) (AID 2284312)
In short: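 Human fetal neural progenitor spheres (0.3 mm) plated on poly-D-lysine/laminin in N2 differentiation medium, exposed 120 h with half-medium refresh at day 3. Viability by alamar blue resazurin fluorescence; 7 concentrations, DMSO max 0.1%.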

[17] = TAMU_PeakParms_SingleDonor1434_Asystole: Texas A&M University (TAMU) 1.5-hr Human Induced Pluripotent Stem Cell (iPSC)-derived Cardiomyocytes Calcium (Ca+2) Flux Assay for Cardiotoxicity: Asystole (quiescence of beating) (AID 2284328; active = hit-call score of the fitted dose curve at least 0.9, where 1 is the maximum)
In short: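 Donor 1434 iPSC-cardiomyocytes exposed 90 min at 37C, 5% CO2, to 0.2, 1, 10 and 100 uM in 0.5% DMSO. Ca2+ dye fluorescence gave average peak frequency; POD is EC95, a 95% beat-rate drop versus controls.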

[18] = IUF_NPC1_cytotoxicity_72hr: Cytotoxicity Assessment at 72 hours in the Leibniz Research Institute for Environmental Medicine (IUF) Neural Progenitor Cell Proliferation Assay (NPC1) (AID 2284332; active = hit-call score of the fitted dose curve at least 0.9, where 1 is the maximum;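 note: rising LDH signal means more cytotoxicity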)
In short: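 LDH in supernatant, resazurin→resorufin fluorescence (RFU), 72 h exposure, no re-dosing. Cells: primary hNPC spheres, one per well, EGF+FGF medium, 37C/5% CO2, pH 7.2-7.6. Fit: positive direction vs baseline and dynamic range.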

[19] = biological target: human Peroxisome Proliferator-activated Receptor alpha (PPARa), PPARA (gene 5465) (UniProt Q07869); test: NVS_NR_hPPARa: NovaScreen (NVS) Nuclear Receptor Binding Assay for human Peroxisome Proliferator-activated Receptor alpha (PPARa) (AID 2283359; active = hit-call score of the fitted dose curve at least 0.9, where 1 is the maximum;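 note: activity means loss of TR-FRET signal versus DMSO baseline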)
Sequence of human Peroxisome Proliferator-activated Receptor alpha (PPARa), PPARA (gene 5465) (Q07869 whole entry, looked up): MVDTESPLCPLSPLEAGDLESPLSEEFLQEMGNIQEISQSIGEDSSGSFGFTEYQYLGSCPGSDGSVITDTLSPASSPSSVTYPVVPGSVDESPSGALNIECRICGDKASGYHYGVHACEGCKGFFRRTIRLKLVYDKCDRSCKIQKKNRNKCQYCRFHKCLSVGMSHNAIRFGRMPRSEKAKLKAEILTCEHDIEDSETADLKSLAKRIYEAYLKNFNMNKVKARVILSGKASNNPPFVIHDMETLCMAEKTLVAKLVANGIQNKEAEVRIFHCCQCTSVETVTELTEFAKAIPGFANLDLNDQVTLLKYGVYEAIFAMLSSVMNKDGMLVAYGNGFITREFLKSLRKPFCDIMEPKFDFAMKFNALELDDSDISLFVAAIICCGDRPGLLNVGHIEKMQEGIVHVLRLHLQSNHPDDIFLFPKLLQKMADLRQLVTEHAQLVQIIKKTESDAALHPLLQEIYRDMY
In short: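 TR-FRET signal measured at 1 h post-dosing; loss-of-signal versus DMSO negative control taken as activity. Extracted gene-protein, cell-free format. Initial single-point duplicates at 25 uM, then concentration-response retests.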

[20] = test system: Thyroperoxidase (TPO), gene 54314; test: CCTE_Simmons_AUR_rTPO: CCTE's Amplex UltraRed Assay for Thyroperoxidase (TPO) Inhibition, Simmons Lab (AID 2283662; active = hit-call score of the fitted dose curve at least 0.9, where 1 is the maximum;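 note: potency for loss of signal meaning inhibition of peroxidase activity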)
In short: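 Rat thyroid microsomes (5 ug protein) were incubated with test compound (8 concentrations, 5 nM–87.5 uM final, 0.5% DMSO), 25 uM Amplex UltraRed and 300 uM H2O2 in 200 mM phosphate buffer for 30 min at 37C in the dark; fluorescence read at 544/590 nm.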

Measured: AC50

CC1(C)[C@H](C(=O)O[C@H](C#N)c2cccc(Oc3ccccc3)c2)[C@@H]1C=C(Br)Br
active: [5] 23900 nM | [7] 65.4 nM | [8] 670 nM | [12] 729 nM | [15] 461 nM
not listed: [19] | [20]
inactive: all other assays above

Nc1ccccc1
inactive: [19]
active: [20] 759 nM

Source: PubChem BioAssay (EPA / NIEHS)
